# This is one part of a sample in which the strongest signals are shown more often than they occur.
# Tested on: Gal(b1-3)Gal(b1-4)GlcNAc
# Experiment: glycan array binding signal (z-score within array); higher = stronger binding
# Settings: glycan notation: IUPAC condensed, linker removed
# Outline: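 Glycan array data came from 3228 arrays in the Consortium for Functional Glycomics database, and only arrays with an available protein sequence were kept. Glycan names were put into IUPAC-condensed notation, and columns mapping to the same glycan were averaged. The binding signal is a within-array Z-score, averaged across arrays of one protein sequence run at different concentrations or buffers and across linkers. A negative Z-score can be read as non-binding.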
row,Substance,glycan array binding signal (z-score)
1,"SiiE (Salmonella typhimurium), A0A0H3NVH0",-1.51
2,"Wza (Escherichia coli), P0A930",3.02
3,"SpGH101 (Streptococcus pneumoniae), Q8DR60",-0.193
4,Actinohivin (Actinomycete K97),-0.14

# From the supplement of paper PMC8728848
